# This is one part of a sample in which the strongest signals are shown more often than they occur.
# Columns and labels:
# Assay in all cases: glycan array binding signal (z-score within array); higher = stronger binding
# Conditions in all cases: glycan notation: IUPAC condensed, linker removed
# [1] = target: Fuc(a1-2)Gal(b1-3)GlcNAc(b1-3)GalNAc
# In short: (§1)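 The binding signal is a Z-score computed within each array. Data were drawn from 3228 arrays in the Consortium for Functional Glycomics database, restricted to those with a known protein sequence. Scores were averaged over arrays of the same protein sequence at different concentrations or buffers, and over linkers, and negative values can be taken as non-binding.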
# [2] = target: Fuc(a1-2)Gal(b1-3)[Fuc(a1-4)]GlcNAc(b1-2)Man(a1-3)[Fuc(a1-2)Gal(b1-3)[Fuc(a1-4)]GlcNAc(b1-2)Man(a1-3)]Man(b1-4)GlcNAc(b1-4)GlcNAc
# In short: as §1
# [3] = target: Fuc(a1-2)Gal(b1-4)GlcNAc(b1-3)GalNAc
# In short: as §1
# [4] = target: Fuc(a1-2)Gal(b1-4)GlcNAc(b1-3)[Fuc(a1-2)Gal(b1-4)GlcNAc(b1-6)]GalNAc
# In short: as §1
# [5] = target: Fuc(a1-2)Gal(b1-4)GlcNAc(b1-3)[Fuc(a1-3)[Gal(b1-4)]GlcNAc(b1-6)]Gal(b1-4)Glc
# In short: as §1
# [6] = target: Fuc(a1-2)[Gal(a1-3)]Gal(b1-3)GlcNAc(b1-2)Man(a1-3)[Fuc(a1-2)[Gal(a1-3)]Gal(b1-3)GlcNAc(b1-2)Man(a1-6)]Man(b1-4)GlcNAc(b1-4)GlcNAc
# In short: as §1
# [7] = target: Fuc(a1-2)[Gal(a1-3)]Gal(b1-4)Glc
# In short: as §1
# [8] = target: Fuc(a1-2)[Gal(a1-3)]Gal(b1-4)GlcNAc(b1-3)[Fuc(a1-2)[Gal(a1-3)]Gal(b1-4)GlcNAc(b1-6)]GalNAc
# In short: as §1
# [9] = target: Fuc(a1-2)[Gal(a1-3)]Gal(b1-4)GlcNAc(b1-6)GalNAc
# In short: as §1
# [10] = target: Fuc(a1-2)[GalNAc(a1-3)]Gal(b1-4)GlcNAc(b1-2)Man
# In short: as §1
# [11] = target: Fuc(a1-3)[Gal3S(b1-4)]GlcNAc
# In short: as §1
# [12] = target: Fuc(a1-3)[GalNAc(b1-4)]GlcNAc
# In short: as §1
# Fuc(a1-4)GlcNAc = target: Fuc(a1-4)GlcNAc
# In short: as §1
# [13] = target: Gal(a1-3)[Gal(a1-4)]Gal(b1-4)GlcNAc
# In short: as §1
# [14] = target: Gal(b1-3)GlcNAc(b1-3)Gal(b1-4)GlcNAc(b1-2)[Gal(b1-3)GlcNAc(b1-3)Gal(b1-4)GlcNAc(b1-6)]Man(a1-6)[Gal(b1-3)GlcNAc(b1-3)Gal(b1-4)GlcNAc(b1-2)Man(a1-3)]Man(b1-4)GlcNAc(b1-4)[Fuc(a1-6)]GlcNAc
# In short: as §1
# [15] = target: Gal(b1-3)[Neu5Ac(a2-6)]GalNAc
# In short: as §1
# [16] = target: Gal(b1-3)[Neu5Ac(b2-6)]GalNAc
# In short: as §1
# [17] = target: Gal(b1-4)GlcNAc(a1-6)Gal(b1-4)GlcNAc
# In short: as §1
# [18] = target: Gal(b1-4)GlcNAc(b1-2)[Gal(b1-4)GlcNAc(b1-4)]Man(a1-3)[Gal(b1-4)GlcNAc(b1-2)[Gal(b1-4)GlcNAc(b1-6)]Man(a1-6)]Man(b1-4)GlcNAc(b1-4)GlcNAc
# In short: as §1
# [19] = target: Gal(b1-4)GlcNAc(b1-2)[Gal(b1-4)GlcNAc(b1-4)]Man(a1-3)[GlcNAc(b1-4)][Gal(b1-4)GlcNAc(b1-2)[Gal(b1-4)GlcNAc(b1-6)]Man(a1-6)]Man(b1-4)GlcNAc(b1-4)GlcNAc
# In short: as §1
# [20] = target: Gal(b1-4)GlcNAc(b1-3)Gal(b1-4)GlcNAc(b1-3)Gal(b1-4)GlcNAc(b1-3)Gal(b1-4)GlcNAc(b1-3)Gal(b1-4)GlcNAc(b1-2)Man(a1-3)[Gal(b1-4)GlcNAc(b1-3)Gal(b1-4)GlcNAc(b1-3)Gal(b1-4)GlcNAc(b1-3)Gal(b1-4)GlcNAc(b1-3)Gal(b1-4)GlcNAc(b1-2)Man(a1-6)]Man(b1-4)GlcNAc(b1-4)[Fuc(a1-6)]GlcNAc
# In short: as §1
# [21] = target: Gal(b1-4)GlcNAc(b1-3)Gal(b1-4)GlcNAc(b1-3)[Gal(b1-4)GlcNAc(b1-3)Gal(b1-4)GlcNAc(b1-6)]GalNAc
# In short: as §1
# Gal3S(b1-4)Glc6S = target: Gal3S(b1-4)Glc6S
# In short: as §1
# Gal6P(b1-4)GlcNAc = target: Gal6P(b1-4)GlcNAc
# In short: as §1
# [22] = target: Glc(a1-6)Glc(a1-6)Glc(a1-6)Glc
# In short: as §1
# [23] = target: GlcNAc(b1-3)Gal(b1-4)GlcNAc(b1-2)[GlcNAc(b1-3)Gal(b1-4)GlcNAc(b1-6)]Man(a1-6)[GlcNAc(b1-3)Gal(b1-4)GlcNAc(b1-2)Man(a1-3)]Man(b1-4)GlcNAc(b1-4)GlcNAc
# In short: as §1
# [24] = target: GlcNAc(b1-3)Gal(b1-4)GlcNAc(b1-3)Gal(b1-4)GlcNAc
# In short: as §1
# [25] = target: GlcNAc(b1-3)Gal(b1-4)GlcNAc(b1-3)GalNAc
# In short: as §1
# [26] = target: GlcNAc(b1-4)GlcNAc(b1-4)GlcNAc
# In short: as §1
# [27] = target: GlcNAc(b1-4)GlcNAc(b1-4)GlcNAc(b1-4)GlcNAc(b1-4)GlcNAc
# In short: as §1
# [28] = target: GlcNAc(b1-4)GlcNAc(b1-4)GlcNAc(b1-4)GlcNAc(b1-4)GlcNAc(b1-4)GlcNAc
# In short: as §1
# MurNAc(b1-4)GlcNAc = target: MurNAc(b1-4)GlcNAc
# In short: as §1
# [29] = target: Neu5Ac(a2-3)Gal(b1-3)GlcNAc
# In short: as §1
# Neu5Ac(a2-3)Gal(b1-4)Glc = target: Neu5Ac(a2-3)Gal(b1-4)Glc
# In short: as §1
# [30] = target: Neu5Ac(a2-3)Gal(b1-4)GlcNAc(b1-3)Gal
# In short: as §1
# [31] = target: Neu5Ac(a2-3)Gal(b1-4)GlcNAc(b1-3)Gal(b1-4)GlcNAc
# In short: as §1
# [32] = target: Neu5Ac(a2-3)Gal(b1-4)GlcNAc(b1-6)GalNAc
# In short: as §1
# [33] = target: Neu5Ac(a2-3)Gal(b1-4)[Fuc(a1-3)]GlcNAc
# In short: as §1
# [34] = target: Neu5Ac(a2-3)Gal(b1-4)[Fuc(a1-3)]GlcNAc(b1-3)Gal(b1-4)[Fuc(a1-3)]GlcNAc(b1-3)Gal(b1-4)[Fuc(a1-3)]GlcNAc
# In short: as §1
# [35] = target: Neu5Ac(a2-3)Gal(b1-4)[Fuc(a1-3)]GlcNAc(b1-3)GalNAc
# In short: as §1
# Neu5Ac(a2-3)GalNAc = target: Neu5Ac(a2-3)GalNAc
# In short: as §1
# [36] = target: Neu5Ac(a2-3)[Neu5Ac(a2-6)]GalNAc
# In short: as §1
# Neu5Ac(a2-6)Gal(b1-4)Glc = target: Neu5Ac(a2-6)Gal(b1-4)Glc
# In short: as §1
# [37] = target: Neu5Ac(a2-6)Gal(b1-4)GlcNAc(b1-2)Man(a1-3)[Neu5Ac(a2-6)Gal(b1-4)GlcNAc(b1-2)Man(a1-6)]Man(b1-4)GlcNAc(b1-4)GlcNAc
# In short: as §1
# [38] = target: Neu5Ac(a2-6)Gal(b1-4)GlcNAc(b1-2)Man(a1-6)[Man(a1-3)]Man(b1-4)GlcNAc(b1-4)GlcNAc
# In short: as §1
# [39] = target: Neu5Ac(a2-6)Gal(b1-4)GlcNAc(b1-3)Gal(b1-4)GlcNAc(b1-3)Gal(b1-4)GlcNAc(b1-2)Man(a1-3)[Neu5Ac(a2-6)Gal(b1-4)GlcNAc(b1-3)Gal(b1-4)GlcNAc(b1-3)Gal(b1-4)GlcNAc(b1-2)Man(a1-6)]GalNAc
# In short: as §1
# [40] = target: Neu5Ac(a2-6)Gal(b1-4)GlcNAc(b1-3)Gal(b1-4)[Fuc(a1-3)]GlcNAc(b1-3)Gal(b1-4)[Fuc(a1-3)]GlcNAc
# In short: as §1
# [41] = target: Neu5Ac(a2-6)GlcNAc(b1-4)GlcNAc(b1-4)GlcNAc
# In short: as §1
# [42] = target: Neu5Ac(a2-8)Neu5Ac(a2-3)Gal(b1-3)GalNAc(b1-4)[Neu5Ac(a2-8)Neu5Ac(a2-3)]Gal(b1-4)Glc
# In short: as §1
# [43] = target: Neu5Ac(a2-8)Neu5Ac(a2-8)Neu5Ac
# In short: as §1
binder,measurement,setting,value
"MSMEG3662-2a (Mycobacterium smegmatis), A0QYH7_MYCS2 (protein) MGDTLTAGQKLERGGSLQSGNGAYTLTLQDDGNLVLYARDKAVWSTGTNGQDVVRAEVQTDGNFVLYTAEKPVWHTDTKGKKEVKLVLQDDRNLVLYAKDGPAWSSKTDTTEPPPPAPEPEKEAEVAPAAAEEAAPAPVAEPAPAEPAPAAPPPAPPAPRTYTVVSGDTLWAIAERFYGDGSKYQQIADASGIANPDLIHPGQVLTIP",glycan array binding signal (z-score),[1],-0.084
same,glycan array binding signal (z-score),[2],0.02
same,glycan array binding signal (z-score),[3],0.35
same,glycan array binding signal (z-score),[4],-0.023
same,glycan array binding signal (z-score),[5],-0.103
same,glycan array binding signal (z-score),[6],-0.102
same,glycan array binding signal (z-score),[7],-0.24
same,glycan array binding signal (z-score),[8],0.285
same,glycan array binding signal (z-score),[9],-0.124
same,glycan array binding signal (z-score),[10],-0.046
same,glycan array binding signal (z-score),[11],-0.028
same,glycan array binding signal (z-score),[12],0.413
same,glycan array binding signal (z-score),Fuc(a1-4)GlcNAc,11.1
same,glycan array binding signal (z-score),[13],-0.039
same,glycan array binding signal (z-score),[14],0.25
same,glycan array binding signal (z-score),[15],-0.105
same,glycan array binding signal (z-score),[16],0.064
same,glycan array binding signal (z-score),[17],-0.067
same,glycan array binding signal (z-score),[18],-0.118
same,glycan array binding signal (z-score),[19],-0.186
same,glycan array binding signal (z-score),[20],0.159
same,glycan array binding signal (z-score),[21],0.038
same,glycan array binding signal (z-score),Gal3S(b1-4)Glc6S,-0.107
same,glycan array binding signal (z-score),Gal6P(b1-4)GlcNAc,-0.205
same,glycan array binding signal (z-score),[22],-0.182
same,glycan array binding signal (z-score),[23],-0.017
same,glycan array binding signal (z-score),[24],-0.131
same,glycan array binding signal (z-score),[25],-0.121
same,glycan array binding signal (z-score),[26],3.59
same,glycan array binding signal (z-score),[27],8.12
same,glycan array binding signal (z-score),[28],13.9
same,glycan array binding signal (z-score),MurNAc(b1-4)GlcNAc,1.49
same,glycan array binding signal (z-score),[29],-0.039
same,glycan array binding signal (z-score),Neu5Ac(a2-3)Gal(b1-4)Glc,0.572
same,glycan array binding signal (z-score),[30],-0.15
same,glycan array binding signal (z-score),[31],0.065
same,glycan array binding signal (z-score),[32],-0.234
same,glycan array binding signal (z-score),[33],-0.124
same,glycan array binding signal (z-score),[34],-0.044
same,glycan array binding signal (z-score),[35],0.43
same,glycan array binding signal (z-score),Neu5Ac(a2-3)GalNAc,-0.06
same,glycan array binding signal (z-score),[36],-0.161
same,glycan array binding signal (z-score),Neu5Ac(a2-6)Gal(b1-4)Glc,-0.068
same,glycan array binding signal (z-score),[37],-0.046
same,glycan array binding signal (z-score),[38],-0.14
same,glycan array binding signal (z-score),[39],0.293
same,glycan array binding signal (z-score),[40],-0.129
same,glycan array binding signal (z-score),[41],1.58
same,glycan array binding signal (z-score),[42],0.097
same,glycan array binding signal (z-score),[43],-0.147
